The subject of test [1] is frog Estrogen Receptor (ER2), gene 100174814. The test is described as follows: ATG_frER2_XSP2: Attagene TRANS-FACTORIAL Multi-Species (XSP2) HepG2 Assay for frog Estrogen Receptor (ER2) (AID 2283828). The method in brief: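 Human liver HepG2, transient MRTU transfection (TRANS format, exogenous NR–Gal4). 24 h cpd exposure. Total RNA → RT → PCR → FAM label → HpaI cut → CE. Positive direction vs DMSO.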

Test [2] concerns the target Peroxisome proliferator-activated receptor gamma (Homo sapiens) (UniProt P37231). The experiment in a line: ATG_hPPARg_XSP2: Attagene TRANS-FACTORIAL Multi-Species (XSP2) HepG2 Assay for human Peroxisome Proliferator-activated Receptor gamma (PPARg) (AID 2283829).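 Further: actives raise reporter mRNA above DMSO so AC50 reflects PPARg activation.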 Put shortly:
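After transfecting HepG2 with GAL4-UAS reporter constructs, cells are dosed for 24 h; total RNA is reverse-transcribed, PCR-amplified, FAM-labeled, HpaI-digested and resolved by capillary electrophoresis. Activity is measured as mRNA induction relative to DMSO.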

The target in test [3] is mouse Peroxisome Proliferator-activated Receptor gamma (PPARg), Pparg (gene 19016) (UniProt P37238). The test is described as follows: ATG_mPPARg_XSP2: Attagene TRANS-FACTORIAL Multi-Species (XSP2) HepG2 Assay for mouse Peroxisome Proliferator-activated Receptor gamma (PPARg) (AID 2283830).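 Further: hits are gains in reporter mRNA above DMSO so AC50 marks activation.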 Put shortly: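 HepG2 cells transiently transfected with GAL4-UAS reporter units for chimeric NR-Gal4 proteins including mouse PPARg, exposed 24 h; medium contained 3 nM 6-alpha-fluorotestosterone and 1.5 nM norgestrel. Reporter mRNA quantified by RT-PCR, HpaI digestion and capillary electrophoresis, vs DMSO.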

Test [4] deals with Nuclear receptor subfamily 1 group I member 2 (Mus musculus) (UniProt O54915). The experiment in a line: ATG_mPXR_XSP2: Attagene TRANS-FACTORIAL Multi-Species (XSP1) HepG2 Assay for mouse Pregnane X Receptor (PXR) (AID 2283831). The method in brief: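 Reporter transcripts were quantified by RT-PCR, FAM primer extension, HpaI digestion and capillary electrophoresis after 24 h of chemical exposure in transiently transfected HepG2 cells carrying chimeric receptor-GAL4 constructs; DMSO served as baseline.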

The target of test [5] is zebrafish Thyroid Hormone Receptor alpha (TRa), thraa (gene 30670) (UniProt Q98867). The experiment in a line: ATG_zfTRa_XSP2: Attagene TRANS-FACTORIAL Multi-Species (XSP1) HepG2 Assay for zebrafish Thyroid Hormone Receptor alpha (TRa) (AID 2283832).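 Further: actives raise zebrafish TRa-Gal4 reporter transcript above DMSO baseline.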 Put shortly: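 Chimeric receptor-Gal4 activity was assessed in transfected human liver HepG2 cells 24 h after dosing, using reporter transcript levels detected by RT-PCR and capillary electrophoresis. DMSO served as baseline.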

For test [6], the system named is zebrafish Peroxisome Proliferator-activated Receptor gamma (PPARg), gene 557037. The test is described as follows: ATG_zfPPARg_XSP2: Attagene TRANS-FACTORIAL Multi-Species (XSP2) HepG2 Assay for zebrafish Peroxisome Proliferator-activated Receptor gamma (PPARg) (AID 2283833).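 Further: actives increase reporter signal over DMSO so AC50 reflects activation.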 The method in brief: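 Multi-species TRANS format in HepG2, 24 h dosing; medium also contained 3 nM 6-alpha-fluorotestosterone and 1.5 nM norgestrel to stimulate androgen receptor. Zebrafish PPARg-GAL4 induced reporter mRNA was measured by RT-PCR/capillary electrophoresis.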

Test [7] relates to turtle Thyroid Hormone Receptor, alpha (TRa), gene 101949057. The experiment in a line: ATG_trTRa_XSP2: Attagene TRANS-FACTORIAL Multi-Species (XSP1) HepG2 Assay for turtle Thyroid Hormone Receptor, alpha (TRa) (AID 2283834).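 Further: hits raise reporter mRNA over the DMSO baseline so AC50 marks activators.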 As for the experimental part: ATG_XSP2_multi-species_TRANS is a cell-based, multiplexed assay created by modifying the existing Attagene TRANS-FACTORIAL system to include a panel of nuclear receptors from some or all the following species: human (Homo sapiens), mouse (Mus musculus), frog (Xenopus laevis), zebrafish (Danio rerio), chicken (Gallus gallus), and turtle (Chrysemys picta). The ECOTOX-FACTORIAL format uses HepG2, a human liver cell line, with measurements taken at 24 hours after chemical dosing in a 24-well plate. Xsp2 included 3 nM 6-alpha-fluorotestosterone and 1.5 nM norgestrel to stimulate the androgen receptor.ATG_trTRa_XSP2 is one of 29 assay components measured or calculated from the ATG_XSP2_multi-species_TRANS assay. It is designed to make measurements of mRNA induction, a form of inducible reporter, as detected with fluorescence intensity signals by Reverse transcription polymerase chain reaction (RT-PCR) and Capillary electrophoresis technology.The assay endpoint ATG_trTRa_XSP2 was analyzed in the positive analysis fitting direction relative to DMSO as the negative control and baseline of activity. Using a type of inducible reporter, measures of mRNA for gain-of-signal activity can be used to understand the reporter gene at the transcription factor-level as they relate to the gene TR. Furthermore, this assay endpoint can be referred to as a primary readout, because this assay has produced multiple assay endpoints where this one serves a reporter gene function. To generalize the intended target to other relatable targets, this assay endpoint is annotated to the nuclear receptor intended target family, where the subfamily is non-steroidal.
Human liver HepG2 cells are transiently transfected with multiple reporter transcription units (MRTUs) in 6-well plates using FuGene 6 reagent (Roche; 3 ml FuGene/1 mg DNA). The MRTU constructs are regulated by a cis-regulating element (promoter). […] A major difference between the CIS and TRANS system is that in CIS activities of endogenous TFs are measured, whereas the TRANS assay evaluates changes in activities of exogenous, chimeric NR-Gal4 proteins. […] At the end of 24 hour incubation, total RNA was isolated using TriZol reagent (Invitrogen). The isolated RNA is then reverse-transcribed using oligo(dT) primer and Mo-MLV reverse transcriptase (Invitrogen) with DNAse I (Ambion) treatment for 30 min. The one-tenth of the produced cDNA was amplified by PCR using Taq DNA polymerase (Invitrogen) and two reporter sequence-specific primers. The PCR products were fluorescently labeled by primer extension with 6-arboxyfluorescein (6-FAM) 5'-labeled reporter sequence-specific primer (2 min at 95 C, 20 s at 68 C and 10 min at 72 C) and these products were digested with 5U of HpaI (New England Biolabs) for 2h at 37 C. The fragments were purified using Qiaquick PCR columns (Qiagen), analyzed on an ABI 3130xL genetic analyzer (Applied Biosystems) with peak positions identified by using a set of X-rhodamine (ROX)-labeled MapMarker1000 molecular weight standards (BioVentures). The raw capillary electrophoresis data was processed using Attagraph software (Attagene).

A short description of test [8]: ATG_M_61_XSP2: Attagene TRANS-FACTORIAL Multi-Species (XSP2) HepG2 Assay for M61 Transcription Factor (Internal Marker) (AID 2283835; active means hit-call score of the fitted dose curve at least 0.9, where 1 is the maximum; inactive means score below 0.9;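 further: active means a rise in signal above the DMSO baseline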). Put shortly: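 HepG2 cells transiently transfected with multiple GAL4-UAS reporter units; 3 nM 6-alpha-fluorotestosterone and 1.5 nM norgestrel present to stimulate androgen receptor. After 24 h compound exposure, reporter mRNA measured by RT-PCR and capillary electrophoresis fluorescence, gain-of-signal versus DMSO baseline.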

Test [9] addresses zebrafish Thyroid Hormone Receptor beta (TRb), thrb (gene 30607) (UniProt Q9PVE4). The test is described as follows: ATG_zfTRb_XSP2: Attagene TRANS-FACTORIAL Multi-Species (XSP1) HepG2 Assay for zebrafish Thyroid Hormone Receptor beta (TRb) (AID 2283836).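 On AC50: potency for induction of reporter signal above DMSO so agonist direction.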 The method in brief: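 Fluorescence of labelled reporter cDNA fragments, separated by capillary electrophoresis, gives mRNA induction from exogenous NR-Gal4 chimeras in transiently transfected HepG2 cells after 24 h dosing; 3 nM 6-alpha-fluorotestosterone and 1.5 nM norgestrel included in the run.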

Test [10] relates to zebrafish Androgen Receptor (AR), gene 100005148. The test is described as follows: ATG_zfAR_XSP2: Attagene TRANS-FACTORIAL Multi-Species (XSP2) HepG2 Assay for zebrafish Androgen Receptor (AR) (AID 2283825).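 Further: hits raise reporter mRNA above DMSO so AC50 reflects agonist-type gain.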 Put shortly: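 Zebrafish AR–GAL4 chimera transiently expressed with GAL4-UAS reporter in HepG2 cells, co-stimulated with 3 nM 6-alpha-fluorotestosterone and 1.5 nM norgestrel; 24 h dosing, reporter mRNA read by RT-PCR/capillary electrophoresis versus DMSO.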

Values joined by “and” are separate entries in the source; they are usually repeats but may differ in a detail not shown here. Equal values may be shown once. Results filed as inconclusive are left out. The source holds several records for some structures; these can differ, active in one and inactive in another. Active and inactive are the calls of the source. How the source made its calls, unless noted: active means hit-call score of the fitted dose curve at least 0.9, where 1 is the maximum; inconclusive means response in the unintended direction; inactive means score below 0.9.

Sequence of Nuclear receptor subfamily 1 group I member 2 (Mus musculus) (O54915 whole entry, looked up, the tested form may be a part): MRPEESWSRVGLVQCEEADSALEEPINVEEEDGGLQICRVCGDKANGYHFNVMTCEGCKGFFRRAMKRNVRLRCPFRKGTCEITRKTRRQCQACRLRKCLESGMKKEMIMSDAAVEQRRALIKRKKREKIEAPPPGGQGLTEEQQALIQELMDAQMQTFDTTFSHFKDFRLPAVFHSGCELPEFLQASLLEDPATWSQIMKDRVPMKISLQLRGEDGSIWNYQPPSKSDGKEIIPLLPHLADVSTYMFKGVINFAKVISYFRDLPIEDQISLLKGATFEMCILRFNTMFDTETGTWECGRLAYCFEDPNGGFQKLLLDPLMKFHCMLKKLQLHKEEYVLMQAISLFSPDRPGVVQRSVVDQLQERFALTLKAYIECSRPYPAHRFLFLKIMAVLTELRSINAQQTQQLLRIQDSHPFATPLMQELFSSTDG
Sequence of Peroxisome proliferator-activated receptor gamma (Homo sapiens) (P37231 whole entry, looked up, the tested form may be a part): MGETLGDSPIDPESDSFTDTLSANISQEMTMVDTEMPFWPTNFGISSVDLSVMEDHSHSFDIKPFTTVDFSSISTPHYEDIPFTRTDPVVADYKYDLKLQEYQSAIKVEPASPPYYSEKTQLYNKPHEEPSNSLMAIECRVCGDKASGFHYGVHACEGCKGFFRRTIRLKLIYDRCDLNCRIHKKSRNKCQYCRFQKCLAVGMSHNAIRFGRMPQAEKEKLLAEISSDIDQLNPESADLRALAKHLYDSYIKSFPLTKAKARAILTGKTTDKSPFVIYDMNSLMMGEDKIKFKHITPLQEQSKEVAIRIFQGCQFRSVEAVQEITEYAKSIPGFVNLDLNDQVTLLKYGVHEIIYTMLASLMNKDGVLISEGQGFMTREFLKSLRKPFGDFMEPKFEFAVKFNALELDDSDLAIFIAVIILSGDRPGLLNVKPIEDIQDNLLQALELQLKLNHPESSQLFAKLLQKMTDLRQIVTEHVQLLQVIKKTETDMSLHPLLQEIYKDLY
Sequence of mouse Peroxisome Proliferator-activated Receptor gamma (PPARg), Pparg (gene 19016) (P37238 whole entry, looked up, the tested form may be a part): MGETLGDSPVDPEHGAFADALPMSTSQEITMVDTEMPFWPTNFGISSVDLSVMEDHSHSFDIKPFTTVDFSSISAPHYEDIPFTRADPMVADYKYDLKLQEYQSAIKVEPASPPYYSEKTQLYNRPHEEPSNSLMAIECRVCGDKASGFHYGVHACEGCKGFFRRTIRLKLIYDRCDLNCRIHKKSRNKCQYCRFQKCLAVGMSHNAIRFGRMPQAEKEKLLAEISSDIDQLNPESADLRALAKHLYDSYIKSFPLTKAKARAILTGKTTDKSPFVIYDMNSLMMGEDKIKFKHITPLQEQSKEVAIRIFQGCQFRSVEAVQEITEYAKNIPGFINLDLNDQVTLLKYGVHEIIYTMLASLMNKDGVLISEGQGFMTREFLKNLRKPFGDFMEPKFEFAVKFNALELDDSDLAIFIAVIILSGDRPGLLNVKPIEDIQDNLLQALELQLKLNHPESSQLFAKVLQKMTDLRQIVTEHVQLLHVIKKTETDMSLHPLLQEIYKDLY
Sequence of zebrafish Thyroid Hormone Receptor beta (TRb), thrb (gene 30607) (Q9PVE4 whole entry, looked up, the tested form may be a part): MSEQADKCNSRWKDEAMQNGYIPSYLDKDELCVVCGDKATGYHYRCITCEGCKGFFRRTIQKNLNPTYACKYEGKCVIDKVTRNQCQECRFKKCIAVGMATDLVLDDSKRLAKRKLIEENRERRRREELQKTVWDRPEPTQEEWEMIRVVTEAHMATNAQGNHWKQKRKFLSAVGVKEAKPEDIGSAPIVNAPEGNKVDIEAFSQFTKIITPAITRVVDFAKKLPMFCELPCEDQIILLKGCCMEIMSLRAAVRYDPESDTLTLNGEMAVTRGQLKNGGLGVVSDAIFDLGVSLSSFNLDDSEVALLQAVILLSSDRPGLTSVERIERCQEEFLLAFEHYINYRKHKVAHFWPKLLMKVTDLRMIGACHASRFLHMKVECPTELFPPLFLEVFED
Sequence of zebrafish Thyroid Hormone Receptor alpha (TRa), thraa (gene 30670) (Q98867 whole entry, looked up, the tested form may be a part): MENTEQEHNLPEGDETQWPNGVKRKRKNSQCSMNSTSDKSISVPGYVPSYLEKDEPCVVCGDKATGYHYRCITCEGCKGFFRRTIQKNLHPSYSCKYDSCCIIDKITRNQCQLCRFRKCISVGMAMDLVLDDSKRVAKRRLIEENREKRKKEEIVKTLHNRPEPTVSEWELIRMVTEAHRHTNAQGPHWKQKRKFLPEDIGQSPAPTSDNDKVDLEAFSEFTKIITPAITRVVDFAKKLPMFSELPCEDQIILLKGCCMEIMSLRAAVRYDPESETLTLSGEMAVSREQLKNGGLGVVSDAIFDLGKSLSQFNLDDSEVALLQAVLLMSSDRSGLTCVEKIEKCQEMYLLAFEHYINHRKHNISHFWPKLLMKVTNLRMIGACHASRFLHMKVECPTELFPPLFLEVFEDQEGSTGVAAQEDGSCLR

By AC50 is commonly meant the concentration giving half of the maximal activity seen. For the compound `O=c1c(O)c(-c2ccc(O)cc2)oc2cc(O)cc(O)c12`, the AC50 is 1.75 µM (active) and 945 nM (active) in [1]; 12.5 µM (active) and 7.02 µM (active) in test [2]; 12 µM (active) in test [3]. For the same compound, the compound was classed as inactive in [4], in test [5], in test [6], in test [7], in test [8] and in test [9].

In the case of `OCc1cccc(Oc2ccccc2)c1`, the concentration at half-maximal activity (AC50) was 27.5 µM (active) and 9.21 µM (active) in [1]; 60.3 µM (active) and 36.7 µM (active) in test [2]; 40.6 µM (active) and 34.9 µM (active) in [3]; 57.4 µM (active) in test [4]. The call in [4], in test [5], in [6], in test [7], in [8] and in [9] was inactive.

On to `Cc1cc(=O)oc2cc(N(C)C)ccc12`, for which the AC50 in [1] was 48.9 µM (active); in test [2], 24.8 µM (active) and 17 µM (active); in [3] it was 33.5 µM (active) and 27.8 µM (active); in test [4], 4.03 µM (active) and 6.44 µM (active). For the same compound, the result in [5], in test [6], in test [7], in test [8] and in test [9] was inactive.

As for `BrCc1cccc(Oc2ccccc2)c1`, the concentration at half-maximal activity (AC50) in test [1] was 15.7 µM (active) and 10.2 µM (active); in [2], 58.6 µM (active) and 35.6 µM (active); in test [3] it was 66.6 µM (active) and 39 µM (active); in test [4], 27.7 µM (active). Besides, the result in [4], in test [5], in [6], in test [7], in test [8] and in test [9] was inactive.

`Oc1ccc2cc(SSc3ccc4cc(O)ccc4c3)ccc2c1`: the AC50 was 925 nM (active) and 696 nM (active) in test [1]; 4.81 µM (active) and 4.29 µM (active) in test [2]; 7.19 µM (active) and 5.11 µM (active) in test [3]; 36.2 µM (active) and 20.8 µM (active) in test [4]; 156 µM (active) in test [5]; 26.8 µM (active) in [7]. The AC50 in test [9] is 154 µM (active). Besides, the compound was classed as inactive in [5], in test [6], in test [7], in [8] and in test [9].

Turning to `CCCCC(CC)COC(=O)c1ccc(O)cc1` (stereo not drawn), the result in test [10], in test [5] and in [9] was inactive. Also, the values for the AC50 in test [4] and in test [6] were 56.4 µM (active) and 60 µM (active), respectively.

Regarding `Clc1ccc(C(c2ccccc2Cl)C(Cl)Cl)cc1` (stereo not drawn), the AC50 is 1.34 µM (active) and 1.64 µM (active) in test [1]; 5.19 µM (active) and 5.09 µM (active) in test [4]. Besides, the compound was classed as inactive in test [2], in test [3], in test [5], in test [6], in [8] and in [9].

These data come from PubChem BioAssay (EPA / NIEHS).
